Assay outcomes as filed in PubChem.
The list is a sample of the results.
aSyn 5UTR act: Activators via SNCA 5'UTR binding, MLPCN | alpha-synuclein 5'UTR reporter, activators screen | activity score, % (tested at 7.5 µM), hits read low | actives 7.1% (n = 300,000) | AID 1814; in the data active = activity score below about -60%
Numbers without * were called inactive.

SMILES	aSyn 5UTR act
Cc1ccc(Nc2cc(C)c3c(O)cccc3n2)cc1C	-117.6*
COc1ccccc1NC(=O)c1cc2ccccc2o1	-91.6*
Oc1c(CN2CCCCC2)cc(Br)c2cccnc12	111.5
N#C/C(=C/c1ccc(N2CCCCC2)o1)c1cccc(F)c1	-333.7*
Cc1cc2sc3nc(=O)n(-c4ccccc4)c(=O)n3c2cc1C	-159.7*
COc1ccc(Nc2nc3ccc(OC)cc3s2)cc1	-119.7*
CC(=O)c1sc(NC(=O)c2ccc(C(C)(C)C)cc2)nc1C	-107.2*
CC1CC1C(=O)Nc1nc(-c2ccccc2)cs1 (centres undefined)	-121.6*
O=C(/C=C/c1cn(-c2ccccc2)nc1-c1cccnc1)c1ccco1	-63.4*
O=C(Nc1ccc(NC(=O)c2ccco2)nc1)c1cccc(F)c1	-134.2*
CCOc1ccc(NC2=C(Cl)C(=O)N(Cc3ccccc3)C2=O)cc1	-119.1*
Cc1cc(C)c(C#N)c(SCC(=O)c2cccs2)n1	-172.6*
Oc1ccccc1CNc1ccc(OC(F)(F)F)cc1	-72.1*
Oc1cccc(/C=N\Nc2nncc(-c3ccccc3)n2)c1	-210.2*
C#CC(C)(C)NC(=O)c1ccc(-c2ccccc2F)cc1	-89.1*
O=C(/C=C/c1nc2ccccc2s1)N1CCCCCC1	-107.1*
CCSc1nc2ccccc2n1C(=O)/C=C/c1ccc(OC)c(OC)c1	-168.0*
N#Cc1nc(-c2cccc3ccccc23)oc1N1CCCCC1	-155.1*
Cc1ccc(-c2nc3ncccc3o2)cc1N	-105.6*
Cc1cccn2cc(-c3ccc(F)cc3)nc12	-88.0*
C=CCOc1ccc(/C=C/C(C)=N\O)cc1	-109.8*
O=C(c1ccc(-c2ccccc2Cl)o1)N1CCN(S(=O)(=O)c2cccs2)CC1	-113.7*
Cc1ccc(Nc2cc(C)c3ccc(O)cc3n2)cc1C	-93.7*
O=C(CCc1ccccc1)Nc1c(F)cccc1F	-133.3*
CC1CCCN(C(=S)NCCc2ccccc2)C1 (centres undefined)	-101.7*
SMILES	aSyn 5UTR act
Cc1cccc2c1-c1sc(C(=O)Nc3cccc([N+](=O)[O-])c3C)cc1CO2	-72.9*
Cc1cccc2sc(NC(=O)c3ccc(Cl)s3)nc12	-198.9*
Cc1ccnc(Nc2nc(-c3ccc(F)cc3)cs2)c1	-162.2*
CN(C(=O)c1ccco1)c1nnc(-c2ccc(F)cc2)s1	-199.6*
O=C(Nc1ccccc1N1CCCCC1)c1ccc(-c2ccc(Cl)cc2)o1	99.1
COc1cccc(CNc2nc3ccccc3n2C)c1O	-93.7*
Cc1ccc2[nH]c3c(N4CCCCCC4)ncnc3c2c1	-127.1*
O=C(NCc1cccnc1)/C(=C\c1ccc(-c2ccc(Br)cc2)o1)S(=O)(=O)c1ccccc1	-138.4*
CCc1ccc(Nc2cnn(-c3nc4ccccc4s3)c(=O)c2Cl)cc1	-80.5*
Cc1cc(C)c2nc(NNC(=O)c3ccc(S(=O)(=O)N4CCCC(C)C4)cc3)sc2c1 (centres undefined)	72.9
Cc1ccc(NC2=C(N3CCOCC3)C(=O)c3ccccc3C2=O)cc1	-83.6*
COc1ccc(C)cc1NC(=O)C1COc2ccccc2O1 (centres undefined)	-67.3*
Cc1nn(-c2ccccc2)c(C)c1/C=N/NC(=O)CSc1nnc(SCc2ccccc2Cl)s1	-71.3*
O=C(NCCCn1ccnc1)Nc1ccc2c(c1)OCO2	-106.7*
CC(C)(C)Nc1nc(-c2ccc3c(c2)CCN3C(=O)C2CC2)cs1	-80.4*
COCCn1c(C)cc(C(=O)COC(=O)c2cncc(Br)c2)c1C	-121.4*
COC(=O)C1=C(C)NC(C)=C(C(=O)OC)C1c1ccc(-c2cccc(Cl)c2Cl)o1	-72.3*
Cc1cccc(N/N=C/c2ccccc2O)c1	-182.0*
CCCCCCN1Cc2ccccc2C1	-117.1*
Cc1ccc2cc3cc(C(=O)N4CCCCC4C)oc3nc2c1 (centres undefined)	-199.7*
COc1ccc2cc(C(=O)N3CCc4ccccc43)[nH]c2c1	-121.8*
COc1ccccc1-c1nnc(SCc2nc3ccccc3s2)n1C	-109.3*
COc1ccc(C)cc1NC(=O)c1cc2c(s1)CCC2	-143.5*
CN1C(=O)S/C(=C\c2ccc(-n3cncn3)cc2)C1=O	-93.2*
CN(C)S(=O)(=O)Oc1cccc(C(=O)Nc2ccc([N+](=O)[O-])cc2)c1	-168.3*
SMILES	aSyn 5UTR act
O=C(OCCN1C(=O)c2cccc3c(N4CCOCC4)ccc(c23)C1=O)c1ccc(Cl)cc1Cl	99.1
Cc1ccc(C)c(OCc2cc(C(=O)N3CCN(C(=O)c4ccco4)CC3)no2)c1	-113.1*
O=C(CN1C(=O)c2ccccc2S1(=O)=O)c1cccc(Br)c1	84.2
N/C(=N\OC(=O)Cc1cccs1)c1ccc(Br)cc1	-105.6*
COc1cc(NC(=O)CN2CCC(C)CC2)c(C)cc1[N+](=O)[O-]	-81.7*
O=C(c1ccc(COc2ccc3c(c2)CCC3)o1)N1CCN(c2ccccc2)CC1	-72.6*
N#Cc1c(-c2ccccc2)c(-c2ccccc2)nn(CC(=O)NNC(=O)Nc2ccccc2)c1=O	-91.8*
Cc1nc2cc(NC(=O)N3CCCCC3)ccc2n1C	-70.9*
Cc1cccc(NCc2ccc(O)c3ncccc23)c1C	55.6
O=C(O)Cc1sc(N/N=C\c2ccccc2)nc1-c1ccccc1	-255.9*
CC(c1ccccn1)N(C)C(=O)c1ccc2nc(Cc3ccccc3F)oc2c1 (centres undefined)	-101.9*
Cc1cccc(OCCn2c(=O)oc3ccc(C)cc32)c1	-110.4*
O=C(Nc1nc2ccc(F)cc2s1)c1cccs1	-222.9*
Cc1cccc(-n2c(C)cc(C=C3C(=O)c4ccccc4C3=O)c2C)c1	-90.6*
Cc1cc2c3c(ccc(C)c3n1)N=CN2c1ccccc1	54.2
CCNC(=S)Nc1ccc(-c2nc3ccccc3[nH]2)cc1	-161.5*
CSc1ccccc1OCc1cc(C(=O)N[C@H]2CCCCNC2=O)no1	-83.1*
Cc1ccc(C)c(OCc2cc(C(=O)N3C[C@@H](C)O[C@@H](C)C3)no2)c1	-130.8*
Cc1nn(C)c(C)c1CNC(=O)Nc1ccc2c(c1)OCO2	-72.1*
COc1ccc(NC(=O)CSc2nc(N)c(C(=O)Nc3ccc(N(C)C)cc3)s2)cc1	-66.2*
CCn1c(C)cc(/C=C2/SC(=O)N(C(C)C(=O)OC)C2=O)c1C (centres undefined)	-156.1*
CSc1nc2ccc(NC(=O)CSc3nnc(N)s3)cc2s1	-118.8*
COC(=O)c1ccc(/C=N/NC(=O)c2cccc(F)c2)cc1	-133.9*
O=C1CCC(=O)N1CCCCCc1nc(-c2ccccc2)no1	-103.8*
Cc1csc2nc(CNC(=O)c3ccco3)cn12	-67.7*
SMILES	aSyn 5UTR act
Cc1ccc(-n2nc(C)c3c2OC(N)=C(C#N)C3c2cccs2)cc1 (centres undefined)	-90.6*
O=C(O)c1ccc(N/N=C/c2cn(Cc3ccccc3F)c3ccccc23)cc1	-65.2*
O=C(/C=C/c1ccc2ccccc2n1)c1cc(Cl)ccc1O	-69.2*
CC1(C)C=Cc2cc(-c3coc4cc(O)cc(O)c4c3=O)cc(O)c2O1	-149.4*
Cc1cccc(NC(=O)Nc2cccc(C#N)c2)n1	-170.3*
CCCCOc1ccc(/C(N)=N/O)cc1	-73.2*
S=C(N/N=C/c1ccc(Br)cc1)N1CCCCC1	-194.7*
Cc1ccsc1/C=N/NC(=S)NCCc1ccccc1	-108.0*
COc1ccc(C(=O)Nc2ccccc2C(=O)O)cc1Cl	-123.1*
Cc1[nH]c2ccccc2c1CN1CCc2ccccc2C1	-61.8*
Cc1ccc(C)c(N=Nc2nc3ccccc3n2C)c1	-202.4*
Cc1cc(C)c2nc(N(CCCN(C)C)C(=O)C3=COCCO3)sc2c1	-90.8*
CCSc1nnc(NC(=O)c2ccc3c(c2)OCO3)s1	-94.1*
